Compounds with a hit are over-represented: about 2.2% of the library has one in this group of screens.
TGFb inhibitor – TGF-b pathway inhibition. HepG2 CAGA-GFP TGF-b/SMAD3 reporter, GFP fluorescence, 18 h; TGF-beta stimulated, 500 pg/mL final. Potency, µM (top dose mostly 46.1 µM), hits mostly inhibitors. actives 1.2% (n = 410,000); note: nearly all actives have a fitted effect of over 65% in size
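Inhibition of TGF-beta-driven CAGA-GFP reporter expression in HEPG2 cells is measured by cellular GFP fluorescence after 18 h stimulation with 500 pg/mL recombinant TGF-beta in 1% FBS medium at 37 degrees C.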
ATXN2 expr inh – inhibitors of ATXN2 expression; HEK-293 ATXN2-luciferase reporter, luminescence, 24 h; Potency, µM (titrated, usually from 57 µM), most hits filed as inhibitors; actives 0.72% (n = 360,000); AID 1745845; note: nearly all actives have a fitted effect of over 55% in size
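qHTS (up to 57 uM final) was run with 24 h compound exposure of reporter cells at 37 °C. Each well was multiplexed: SteadyGlo luminescence measured ATXN2-luciferase expression after a fluorogenic Gly-Phe-AFC viability readout (25 uM final).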
LDHA inh – inhibitors of human lactate dehydrogenase A | P00338 | purified LDHA, NADH/diaphorase-resazurin fluorescence; hits give low values | activity change, % (values are at about 110 or 230 µM) | actives 0.15% (n = 480,000) | AID 1347041; in the data active = activity change below about -30%; inconclusive = mostly about -25% to -30%
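Resorufin fluorescence (ex540/em590), read at 0 and 20 min after diaphorase/resazurin addition, reports the NADH left after a 5 min room-temperature reaction of 2 nM human LDH5 with 0.06 mM NADH and 0.2 mM pyruvate.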
IDH1 R132H inh – human IDH1 R132H inhibition | O75874 | IDH1-R132H enzyme, NADPH consumption, diaphorase/resazurin fluorescence | Potency, µM (series often up to 76.6 µM), hits mostly inhibitors | actives 0.093% (n = 390,000); note: nearly all actives have a fitted effect of over 65% in size
Target sequence (O75874 whole entry R132H, stated change not applied): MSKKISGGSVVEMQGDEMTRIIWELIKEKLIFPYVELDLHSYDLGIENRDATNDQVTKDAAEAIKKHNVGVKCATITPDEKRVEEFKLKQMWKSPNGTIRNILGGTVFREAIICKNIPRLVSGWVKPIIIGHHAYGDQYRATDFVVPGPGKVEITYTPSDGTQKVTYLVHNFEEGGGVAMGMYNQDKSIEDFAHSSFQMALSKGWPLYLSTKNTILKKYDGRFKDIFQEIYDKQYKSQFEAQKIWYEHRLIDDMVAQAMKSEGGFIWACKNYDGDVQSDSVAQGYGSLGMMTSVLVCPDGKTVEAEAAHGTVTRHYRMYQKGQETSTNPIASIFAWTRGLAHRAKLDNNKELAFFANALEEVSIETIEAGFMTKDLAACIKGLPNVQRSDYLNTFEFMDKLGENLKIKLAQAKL
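IDH1-R132H (0.5 ug/mL) preincubated 30 min with compound, then NADPH (0.016 mM) and alpha-KG (2 mM) added; 80 min at RT, pH 7.5. Remaining NADPH coupled via diaphorase/resazurin to fluorescence (540/590 nm); concentration-response curves normalized to no-enzyme control.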
ATXN viability – cell viability loss in ATXN counter-screen; S2 cells (HEK-293 line with an ATXN2-luciferase reporter) viability, CellTiter-Fluor protease fluorescence, 24 h; Potency, µM (series often up to 56.7 µM), actives largely listed as cytotoxic; actives 0.49% (n = 400,000); note: nearly all actives have a fitted effect of over 40% in size
HepG2 tox – kills HepG2 cells in TGF-b inhibitor counter-screen; actives 0.76% (n = 410,000); HepG2 CAGA-GFP viability, ATP luminescence, 18 h; Potency, µM (series often up to 46.1 µM), most hits filed as cytotoxic
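CellTiter-Glo luminescence gave cytotoxicity after 18 hours at 37 degrees C. The cells were HepG2 CAGA-GFP in 1% FBS DMEM, stimulated with 500 pg/mL TGF-beta after compound addition. %Activity was normalised to no-cell wells (complete cell-killing) and DMSO (no toxicity), and curves were fitted and classified.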
Hits are given with their value; n = inactive; u = inconclusive; x = no result given. Unless noted, calls come from the whole dose curve; as a rule, active = well fitted curve in the direction sought with a large enough effect; inconclusive = small, poorly fitted or top-dose-only effect, or another doubt; inactive = no such curve, though single readings can be large; an effect the other way counts as inactive or inconclusive.

SMILES | TGFb inhibitor | ATXN2 expr inh | LDHA inh | IDH1 R132H inh | ATXN viability | HepG2 tox
CC(C)N(CCCNC(=O)Nc1ccc(C(C)(C)C)cc1)C[C@H]1O[C@@H](n2cc(Br)c3c(N)ncnc32)[C@H](O)[C@H]1O | x | 22µM | x | x | x | x
Cc1ccccc1-n1nnnc1C1(Nc2ccccc2)CCCCC1 | x | x | n | x | x | x
CCc1c(C)nc2c(Br)cccc2c1SCCC#N | n | n | n | n | n | n
O=C1C(Cl)=C(NCc2ccco2)C(=O)c2ccccc21 | 11µM | n | n | n | u | n
Cc1cc(C)nc(Nc2ncc(O)n2-c2ccc(Cl)cc2)n1 | x | x | n | x | x | x
CC(C)C1=CC(=Nc2ccc(S(N)(=O)=O)cc2)C=C(C(C)C)C1=O | u | n | n | n | n | 11µM
O=C(Nc1ccc(CN2CCOCC2)cc1)c1cc2ccccn2n1 | n | 22.4µM | n | n | n | n
O=c1cc(N2CCN(c3ccccc3)CC2)[nH]c(=O)n1C1CCCCC1 | n | 5µM | n | n | n | n
Cc1cc(C)nc(SCC(=O)Nc2ccc(Br)cn2)n1 | n | n | n | n | n | n
O=C(NN1CCOCC1)c1ccn(COc2ccc(Br)cc2)n1 | x | x | -33 | x | x | x
CCN(CC)C(=O)c1cnn(-c2ccccc2)c1NC(=O)c1ccco1 | n | n | n | n | n | n
O=C(NCc1nc2ccccc2[nH]1)C1=C[C@H](c2ccc(C(F)(F)F)cc2)C[C@H](OCc2ccc(CO)cc2)O1 | 11µM | u | n | n | u | n
Cc1ccc(C(=O)CCC(=O)NN2C(=O)NC3(CCCCC3)C2=O)cc1 | n | n | n | n | n | n
CCN(CC)CCCCNc1nc2cc(Cl)c(Cl)cc2nc1-c1ccc(-c2cccs2)s1 | x | 22µM | x | x | x | x
COc1cccc(N2C(=O)CSC23C(=O)N(Cc2ccccc2F)c2ccccc23)c1 (centres undefined) | n | n | n | n | n | n
COc1cc(-c2nc3ccc(C)cn3c2Nc2ccc(Cl)cc2)ccc1O | u | u | n | n | 16µM | 16µM
CCCNC1=C(N(C(C)=O)c2cccc(F)c2)C(=O)c2ccccc2C1=O | u | 28µM | n | n | x | 7.9µM
Cc1cc(/C=C(\C#N)C(=O)NCCc2c[nH]c3ccccc23)c(C)n1C | n | n | n | n | n | n
Cc1nc2c(C(=O)NCCc3ccccc3)c[nH]n2c(=O)c1Cc1ccccc1F | u | n | n | n | n | n
COCc1ccc(C(=O)NCC2(N3CCCCC3)CCCCC2)cc1 | n | n | n | n | n | n
COc1ccc(CN2C(=O)CS/C2=N/N=C/c2ccccc2)cc1 | u | n | n | n | n | n
CCCNC(=O)c1cc(-c2ccc3c(c2)OCO3)on1 | n | n | n | n | n | n
CCOc1ccc(Nc2nc(Cc3nnc(SCC(=O)NC4CCCCC4)n3C)cs2)cc1 | n | n | n | n | n | n
CCCCCCNC(=O)c1cn(CC)c2cc(N3CCN(C)CC3)c(F)cc2c1=O | u | u | n | n | u | 12.6µM
O=C(CC12CC3CC(CC(C3)C1)C2)NCC(=O)OCc1cc(=O)oc2ccc3ccccc3c12 | n | n | n | n | n | n
SMILES | TGFb inhibitor | ATXN2 expr inh | LDHA inh | IDH1 R132H inh | ATXN viability | HepG2 tox
O=C(c1ccc2c(c1)N(Cc1ccc(F)cc1)C(=O)c1ccccc1S2(=O)=O)N1CCN(Cc2ccccc2)CC1 | 3.5µM | n | n | n | n | n
O=C1CCCN1c1ccc(S(=O)(=O)N2CCCCC2)cc1[N+](=O)[O-] | n | n | n | n | n | 6.3µM
Cc1cccc(OCCCn2c(CCNC(=O)C3CCCCC3)nc3ccccc32)c1 | 22µM | x | n | n | x | n
CC(=O)n1cc(C=O)c2ccccc21 | n | x | n | x | x | n
Nc1ccc(-c2nc3c(Cl)cc(N)cc3[nH]2)cc1 | n | 10µM | n | n | n | n
c1coc(CNc2nc(N3CCCCC3)nc3ccccc23)c1 | 10µM | u | n | n | u | n

High-throughput results: PubChem, National Center for Advancing Translational Sciences (NCATS)
